From PubChem BioAssay (NCI)
The panel holds about 79,000 compounds, 15% with a hit somewhere; the sample as a whole holds those more often. A number with no mark means an inactive call. Calls of active or inactive are those of the source. No stated cut-off is given here; in the data, active means growth inhibition above about 70%; inactive means the rest.

Legend:
[1] = NCI Yeast Anticancer Drug Screen. Data for the rad52 strain (AID 147);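 further: 0% = growth of vehicle-treated control cultures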; conditions: S. cerevisiae rad52 mutant growth inhibition, hits give high values
Method in brief: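 Yeast strain carrying a DNA damage repair alteration was exposed to test compounds. Growth inhibition was measured relative to vehicle-treated controls.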

[2] = NCI Yeast Anticancer Drug Screen. Data for the wt1 strain (AID 149);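 further: 0% = growth of vehicle-treated wt1 cultures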; conditions: S. cerevisiae wt1 strain (SPY 50644) growth inhibition, hits give high values
Method in brief: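 Vehicle-normalised growth inhibition; strain wt1; compound exposure.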

[3] = NCI Yeast Anticancer Drug Screen. Data for the rad50EPP+ strain (AID 151);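 further: 0% = growth of vehicle-treated control cultures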; conditions: S. cerevisiae rad50 mutant strain, hits give high values
Method in brief: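 Yeast strain carrying rad50 alteration (rad50EPP+) exposed to compounds; growth inhibition measured relative to vehicle-treated controls.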

[4] = NCI Yeast Anticancer Drug Screen. Data for the mgt1 strain (AID 153); conditions: S. cerevisiae mgt1 mutant growth inhibition, hits give high values
Method in brief: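 Yeast mgt1 strain (DNA repair/cell-cycle alteration panel) exposed to compounds; growth inhibition measured relative to vehicle-treated controls.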

[5] = NCI Yeast Anticancer Drug Screen. Data for the rad50 strain (AID 155);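 further: 0% = growth of vehicle-only cultures of the same strain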; conditions: S. cerevisiae rad50 strain growth inhibition, hits give high values
Method in brief: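 A DNA repair-deficient yeast mutant serves as the test organism; compound-induced growth inhibition is calculated against vehicle-treated cells.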

[6] = NCI Yeast Anticancer Drug Screen. Data for the mec2-1 strain (AID 157); conditions: S. cerevisiae mec2-1 strain, hits give high values
Method in brief: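 mec2-1 yeast strain, carrying an alteration in DNA damage repair or cell cycle control, was exposed to compounds; growth inhibition was measured relative to vehicle-treated controls.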

[7] = NCI Yeast Anticancer Drug Screen. Data for the rad14 strain (AID 159);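 further: 0% = growth of vehicle-treated control cultures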; conditions: S. cerevisiae rad14 strain growth inhibition, hits give high values
Method in brief: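 Vehicle-treated cultures served as the baseline for growth inhibition of a DNA repair-mutant yeast strain exposed to each compound.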

[8] = NCI Yeast Anticancer Drug Screen. Data for the sgs1 mgt1 strain (AID 161);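 further: 0% = growth of cultures given vehicle only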; conditions: S. cerevisiae sgs1 mgt1 strain, hits give high values
Method in brief: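 Compounds are added to genetically altered yeast, and growth is compared with cultures given vehicle alone to give percent inhibition.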

[9] = NCI Yeast Anticancer Drug Screen. Data for the CLN2oe strain (AID 163);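 further: 0% = growth of vehicle-only control cultures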; conditions: S. cerevisiae CLN2oe strain, hits give high values
Method in brief: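 Yeast cells carrying a defined cell-cycle control alteration were exposed to test compounds. Growth inhibition was scored against vehicle-treated control cultures.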

[10] = NCI Yeast Anticancer Drug Screen. Data for the cln2 rad14 strain (AID 165);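 further: 0% = growth equal to vehicle treated cultures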; conditions: S. cerevisiae cln2 rad14 strain, hits give high values
Method in brief: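 Yeast carrying cln2 and rad14 alterations (cell cycle control and DNA damage repair) were exposed to compounds. Growth inhibition was measured against vehicle-treated controls.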

[11] = NCI Yeast Anticancer Drug Screen. Data for the bub3 strain (AID 167); conditions: S. cerevisiae bub3 mutant strain, hits give high values
Method in brief: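 Inhibition values come from growth of compound-treated mutant yeast normalised to vehicle-treated controls.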

[12] = NCI Yeast Anticancer Drug Screen. Data for the wt2 strain (AID 169);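 further: 0% = growth of vehicle-treated yeast cultures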; conditions: S. cerevisiae wt2 strain growth inhibition, hits give high values
Method in brief: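 Yeast cells were exposed to test compounds, and growth inhibition was measured relative to vehicle-treated controls.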

[13] = NCI Yeast Anticancer Drug Screen. Data for the mlh1 strain (AID 171);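 further: 0% = growth of vehicle-treated control cultures of the same strain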; conditions: S. cerevisiae mlh1 strain growth inhibition, hits give high values
Method in brief: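 Yeast carrying a defined genetic alteration in DNA damage repair or cell cycle control were exposed to test compounds. Growth inhibition was measured relative to vehicle-treated controls.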

[14] = NCI Yeast Anticancer Drug Screen. Data for the sgs1 strain (AID 173);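 further: 0% = growth of vehicle-only control cultures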; conditions: S. cerevisiae sgs1 mutant, hits give high values
Method in brief: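 Yeast mutant strains carrying defined defects in DNA damage repair or cell cycle control were exposed to test compounds. Growth inhibition was scored against vehicle-treated controls.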

[15] = NCI Yeast Anticancer Drug Screen. Data for the mlh1 rad18 strain (AID 175); conditions: S. cerevisiae mlh1 rad18 strain growth inhibition, hits give high values
Method in brief: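 Growth inhibition of the yeast strain was measured after compound exposure and expressed relative to vehicle-treated controls. The strain carries defined defects in DNA damage repair.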

[16] = NCI Yeast Anticancer Drug Screen. Data for the rad18 strain (AID 177); conditions: S. cerevisiae rad18 mutant growth inhibition, hits give high values
Method in brief: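 Yeast carrying a defined DNA damage repair alteration were exposed to compounds. Growth inhibition was expressed relative to vehicle-treated controls.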

[17] = at 5.0 µM (retest, dose inferred, filed as 0.5)
[18] = at 50.0 µM (retest, dose inferred, filed as 5.0)

## CCCCCCCCNC(=O)C1=C(C)NC(C)=C(C(=O)NCCCCCCCC)C1
[1]; at 1.2 µM
  growth inhibition: 0%
[1]; at 3.7 µM
  growth inhibition: 1%
[1]; at 11.0 µM
  growth inhibition: 3%
[1]; at 33.0 µM
  growth inhibition: -4%
[1]; at 100.0 µM
  growth inhibition: 3%
[2]; at 1.2 µM
  growth inhibition: 2%
[2]; at 3.7 µM
  growth inhibition: 3%
[2]; at 11.0 µM
  growth inhibition: 1%
[2]; at 33.0 µM
  growth inhibition: 0%
[2]; at 100.0 µM
  growth inhibition: 3%
[3]; at 1.2 µM
  growth inhibition: 0%
[3]; at 3.7 µM
  growth inhibition: -1%
[3]; at 11.0 µM
  growth inhibition: 2%
[3]; at 33.0 µM
  growth inhibition: 11%
[3]; at 100.0 µM
  growth inhibition: 25%
[4]; at 1.2 µM
  growth inhibition: 0%
[4]; at 3.7 µM
  growth inhibition: 0%
[4]; at 11.0 µM
  growth inhibition: 1%
[4]; at 33.0 µM
  growth inhibition: -13%
[4]; at 100.0 µM
  growth inhibition: 4%
[5]; at 1.2 µM
  growth inhibition: -4%
[5]; at 3.7 µM
  growth inhibition: -13%
[5]; [17]
  growth inhibition: 8%
[5]; at 11.0 µM
  growth inhibition: -17%
[5]; at 33.0 µM
  growth inhibition: -3%
[5]; [18]
  growth inhibition: 6%
[5]; at 50.0 µM
  growth inhibition: -29.5%
[5]; at 100.0 µM
  growth inhibition: 4%
[6]; at 1.2 µM
  growth inhibition: 0%
[6]; at 3.7 µM
  growth inhibition: 2%
[6]; [17]
  growth inhibition: -7%
[6]; at 11.0 µM
  growth inhibition: 0%
[6]; at 33.0 µM
  growth inhibition: -4%
[6]; [18]
  growth inhibition: 14%
[6]; at 50.0 µM
  growth inhibition: -5.25%
[6]; at 100.0 µM
  growth inhibition: 7%
[7]; at 1.2 µM
  growth inhibition: 1%
[7]; at 3.7 µM
  growth inhibition: 0%
[7]; at 11.0 µM
  growth inhibition: 2%
[7]; at 33.0 µM
  growth inhibition: 4%
[7]; at 100.0 µM
  growth inhibition: 11%
[8]; [17]
  growth inhibition: -7%
[8]; [18]
  growth inhibition: 4%
[8]; at 50.0 µM
  growth inhibition: 0.45%
[9]; at 1.2 µM
  growth inhibition: 4%
[9]; at 3.7 µM
  growth inhibition: 2%
[9]; at 11.0 µM
  growth inhibition: -1%
[9]; at 33.0 µM
  growth inhibition: 0%
[9]; at 100.0 µM
  growth inhibition: 2%
[10]; [17]
  growth inhibition: 42%
[10]; [18]
  growth inhibition: 2%
[10]; at 50.0 µM
  growth inhibition: 35.4%
[11]; at 1.2 µM
  growth inhibition: 0%
[11]; at 3.7 µM
  growth inhibition: 0%
[11]; [17]
  growth inhibition: 35%
[11]; at 11.0 µM
  growth inhibition: 0%
[11]; at 33.0 µM
  growth inhibition: 0%
[11]; [18]
  growth inhibition: -4%
[11]; at 50.0 µM
  growth inhibition: -6.55%
[11]; at 100.0 µM
  growth inhibition: 2%
[12]; at 1.2 µM
  growth inhibition: 1%
[12]; at 3.7 µM
  growth inhibition: 1%
[12]; at 11.0 µM
  growth inhibition: 0%
[12]; at 33.0 µM
  growth inhibition: 1%
[12]; at 100.0 µM
  growth inhibition: 2%
[13]; at 1.2 µM
  growth inhibition: 0%
[13]; at 3.7 µM
  growth inhibition: 2%
[13]; at 11.0 µM
  growth inhibition: 0%
[13]; at 33.0 µM
  growth inhibition: 2%
[13]; at 100.0 µM
  growth inhibition: 8%
[14]; at 1.2 µM
  growth inhibition: 2%
[14]; at 3.7 µM
  growth inhibition: 3%
[14]; at 11.0 µM
  growth inhibition: -3%
[14]; at 33.0 µM
  growth inhibition: 3%
[14]; at 100.0 µM
  growth inhibition: 14%
[15]; [17]
  growth inhibition: 8%
[15]; [18]
  growth inhibition: -5%
[15]; at 50.0 µM
  growth inhibition: -23.8%
[16]; at 1.2 µM
  growth inhibition: -1%
[16]; at 3.7 µM
  growth inhibition: -2%
[16]; at 11.0 µM
  growth inhibition: -4%
[16]; at 33.0 µM
  growth inhibition: -8%
[16]; at 100.0 µM
  growth inhibition: 2%

## O=C1C(=O)c2ccccc2C=C1[N+](=O)[O-]
[1]; at 1.2 µM
  growth inhibition: 3%
[1]; at 3.7 µM
  growth inhibition: 11%
[1]; at 11.0 µM
  growth inhibition: 26%
[1]; at 33.0 µM
  growth inhibition: 70% (active)
[1]; at 100.0 µM
  growth inhibition: 91% (active)
[2]; at 1.2 µM
  growth inhibition: 3%
[2]; at 3.7 µM
  growth inhibition: 5%
[2]; at 11.0 µM
  growth inhibition: 9%
[2]; at 33.0 µM
  growth inhibition: 15%
[2]; at 100.0 µM
  growth inhibition: 26%
[3]; at 1.2 µM
  growth inhibition: -1%
[3]; at 3.7 µM
  growth inhibition: -1%
[3]; at 11.0 µM
  growth inhibition: 5%
[3]; at 33.0 µM
  growth inhibition: 15%
[3]; at 100.0 µM
  growth inhibition: 29%
[4]; at 1.2 µM
  growth inhibition: 2%
[4]; at 3.7 µM
  growth inhibition: 10%
[4]; at 11.0 µM
  growth inhibition: 9%
[4]; at 33.0 µM
  growth inhibition: 15%
[4]; at 100.0 µM
  growth inhibition: 58%
[5]; at 1.2 µM
  growth inhibition: 0%
[5]; at 3.7 µM
  growth inhibition: 9%
[5]; [17]
  growth inhibition: -12%
[5]; at 11.0 µM
  growth inhibition: 12%
[5]; at 33.0 µM
  growth inhibition: 36%
[5]; [18]
  growth inhibition: 30%
[5]; at 50.0 µM
  growth inhibition: 50.5%
[5]; at 100.0 µM
  growth inhibition: 82% (active)
[6]; at 1.2 µM
  growth inhibition: 2%
[6]; at 3.7 µM
  growth inhibition: 5%
[6]; [17]
  growth inhibition: 8%
[6]; at 11.0 µM
  growth inhibition: 13%
[6]; at 33.0 µM
  growth inhibition: 18%
[6]; [18]
  growth inhibition: 13%
[6]; at 50.0 µM
  growth inhibition: 29.4%
[6]; at 100.0 µM
  growth inhibition: 35%
[7]; at 1.2 µM
  growth inhibition: 2%
[7]; at 3.7 µM
  growth inhibition: 17%
[7]; at 11.0 µM
  growth inhibition: 15%
[7]; at 33.0 µM
  growth inhibition: 37%
[7]; at 100.0 µM
  growth inhibition: 86% (active)
[8]; [17]
  growth inhibition: 14%
[8]; [18]
  growth inhibition: 77% (active)
[8]; at 50.0 µM
  growth inhibition: 73.7% (active)
[9]; at 1.2 µM
  growth inhibition: 2%
[9]; at 3.7 µM
  growth inhibition: 3%
[9]; at 11.0 µM
  growth inhibition: 9%
[9]; at 33.0 µM
  growth inhibition: 17%
[9]; at 100.0 µM
  growth inhibition: 23%
[10]; [17]
  growth inhibition: -13%
[10]; [18]
  growth inhibition: 14%
[10]; at 50.0 µM
  growth inhibition: 16.8%
[11]; at 1.2 µM
  growth inhibition: 0%
[11]; at 3.7 µM
  growth inhibition: 3%
[11]; [17]
  growth inhibition: -14%
[11]; at 11.0 µM
  growth inhibition: 1%
[11]; at 33.0 µM
  growth inhibition: 4%
[11]; [18]
  growth inhibition: 8%
[11]; at 50.0 µM
  growth inhibition: 8.85%
[11]; at 100.0 µM
  growth inhibition: 49%
[12]; at 1.2 µM
  growth inhibition: 2%
[12]; at 3.7 µM
  growth inhibition: 6%
[12]; at 11.0 µM
  growth inhibition: 11%
[12]; at 33.0 µM
  growth inhibition: 28%
[12]; at 100.0 µM
  growth inhibition: 75% (active)
[13]; at 1.2 µM
  growth inhibition: 1%
[13]; at 3.7 µM
  growth inhibition: 1%
[13]; at 11.0 µM
  growth inhibition: 3%
[13]; at 33.0 µM
  growth inhibition: 22%
[13]; at 100.0 µM
  growth inhibition: 83% (active)
[14]; at 1.2 µM
  growth inhibition: 4%
[14]; at 3.7 µM
  growth inhibition: 11%
[14]; at 11.0 µM
  growth inhibition: 30%
[14]; at 33.0 µM
  growth inhibition: 65%
[14]; at 100.0 µM
  growth inhibition: 92% (active)
[16]; at 1.2 µM
  growth inhibition: 22%
[16]; at 3.7 µM
  growth inhibition: 54%
[16]; at 11.0 µM
  growth inhibition: 89% (active)
[16]; at 33.0 µM
  growth inhibition: 94% (active)
[16]; at 100.0 µM
  growth inhibition: 95% (active)
